For the test, the system named is HL-60(TB) leukemia. Kind of test: NCI-60 one-dose screen, 48 h (100 = growth as untreated, 0 = no growth, -100 = all killed). The note with it: 10 µM unless noted.

Growth data for 13 compounds are collected here from PubChem BioAssay (NCI).

About 83,000 compounds went through this panel and 20% of them were active in at least one assay; those are over-represented in the sample as a whole.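 Note: values are percent growth. 100 is the growth of untreated cells, values between 100 and 0 indicate rising inhibition; between -100 and 0 indicates cell death.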 Unmarked numbers belong to inactive results. The source made the active and inactive calls. The calls were made as follows: active = growth percent below 10; inactive = the rest.

`Cc1ccc(Nc2ncnc3c2c(C)nn3-c2ccc([N+](=O)[O-])cc2)cc1`: the growth was 96.7%. With `COc1ccc(-c2c3c(cn2Cc2cccc(OC)c2)-c2oncc2CCC3)cc1` the figure was 100%; with `CN1CC[C@@H]2[C@@]3(C)CC[C@H](O)C(C)(C)[C@@H]3CC[C@@]2(C)[C@]2(C)CC[C@@]3(CO)CCC(C)(C)C[C@@H]3C12` (stereo partly drawn), 79.6%. Consider `Oc1ccc(-c2nnc(SCc3ccc(O)c4ncccc34)o2)cc1`, for which the growth is 5.77% (active). The result for `O=C(/C=C/c1cccc(O)c1)c1ccc(O)cc1` reads 72.3%; that for `O=C(CSc1nc2ccccc2c(=O)n1-c1ccccc1)N/N=C/c1ccc(Oc2ccc(Cl)cc2)cc1`, 106%; that for `COc1ccc2c(c1)oc1c3[nH]c4ccccc4c3c3c(c21)C(=O)N(O)C3=O`, 53.3%. For the compound `OC1CCc2c(-c3ccc4ncnc(N5CCc6cc(F)c(Cl)cc65)c4c3)cncc21` (stereo not drawn), the growth is 34.3%.

Consider `COc1ccc(-c2cc(C(=O)N=Nc3c(O)[nH]c4ccccc34)c3ccccc3n2)cc1OC`, for which the growth was 106%. The result for `O=C(NNc1nc2cc(F)cc(F)c2n2cccc12)c1cnccn1` reads -25% (active); that for `CC(C)(C)OC(=O)N1CCN(S(=O)(=O)/N=C2\NC(=O)NC2=C(Cl)Cl)CC1`, 40.3%; that for `COc1ccc(COc2ccc(/C=C3/C(=O)Nc4cc(Cl)ccc43)cc2)cc1`, 119%.

In the case of `Cc1cc2nc(C(Cl)Cl)nc(-c3ccco3)n2n1`, the growth is -4.98% (active).
